The text below walks through data of PubChem BioAssay (NCATS).

Where “and” joins values, the source holds several entries; their conditions need not be identical. Equal values may be shown once. Values without a mark were called inactive. Inconclusive results are not listed. Calls of active or inactive are those of the source. Unless noted, calls follow the shape of the dose curve; as a rule, active = well fitted curve in either direction with a large enough effect (not every such curve was filed as active); inconclusive = small, poorly fitted or top-dose-only effect, or another doubt; inactive = flat fitted curve, though single readings scatter.

Experiment [1] in a line: AP1 Signaling Pathway (AID 357).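 Also: ME-180 reporter cells stimulated with EGF at its EC50 level; % is scaled to controls: 0 for no effect and ±100 for the full control effect.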 Conditions: ME-180 AP-1-bla reporter, EGF-induced, beta-lactamase ratio, 5 h. The essentials:
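First, ME-180 AP-1-bla cells were cultured overnight at 37 °C in low-serum Opti-MEM. Next, titrated compounds with EC50 EGF were incubated 5 hours. Finally, CCF4 was added for 2.5 hours and the 460/530 nm ratio recorded.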

The target of experiment [2] is Cytochrome P450 1A2 (Homo sapiens) (UniProt P05177). The experiment in a line: p450-cyp1a2 (AID 410; calls by dose curve; also: potency is read from the fitted curve at half-maximal effect;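 as to activity change, negative = inhibition: -100% = full effect of reference inhibitor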). Particulars: recombinant CYP1A2, luciferin-ME demethylation, luminescence; series mostly up to 25.6 µM. The essentials: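 O-Demethylation of luciferin 6' methyl ether by human CYP1A2 is monitored as luciferase luminescence. Substrate sits at Km (100uM); enzyme is 20nM. Values are scaled to 57 uM furafylline as maximal inhibition.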
Cytochrome P450 1A2 (Homo sapiens), sequence (P05177 whole entry, looked up): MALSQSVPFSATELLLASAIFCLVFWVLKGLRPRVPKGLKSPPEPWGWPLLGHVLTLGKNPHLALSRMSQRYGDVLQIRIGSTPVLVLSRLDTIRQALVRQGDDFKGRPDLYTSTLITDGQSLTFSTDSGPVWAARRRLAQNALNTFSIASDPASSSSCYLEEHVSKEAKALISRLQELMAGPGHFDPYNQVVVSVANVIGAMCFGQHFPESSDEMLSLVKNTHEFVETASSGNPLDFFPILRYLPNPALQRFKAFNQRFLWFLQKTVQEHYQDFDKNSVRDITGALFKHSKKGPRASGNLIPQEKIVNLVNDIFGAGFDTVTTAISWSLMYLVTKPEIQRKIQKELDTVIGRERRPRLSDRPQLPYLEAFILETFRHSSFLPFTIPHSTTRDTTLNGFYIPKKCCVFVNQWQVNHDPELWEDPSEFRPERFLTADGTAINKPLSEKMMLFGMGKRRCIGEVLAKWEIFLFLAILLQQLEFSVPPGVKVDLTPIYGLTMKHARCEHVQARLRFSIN

A short description of experiment [3]: NFAT Signaling Pathway (AID 444).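 Also: carbachol stimulus at about its EC50 of 1 µM final; % is scaled to controls: 0 for no effect and ±100 for the full control effect.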 Conditions: Jurkat NFAT-bla M1, carbachol, beta-lactamase ratio, 5 h. The essentials:
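Read-out: CCF4 FRET ratio (460 nm/530 nm) after 1 h RT dye loading, used for %activity and AC50 from titration series. Cells: Jurkat NFAT-β-lactamase/M1 line, treated with compound plus 1 uM carbachol for 5 h, 37 °C.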

Experiment [4] in a line: Stat Signaling Pathway (AID 446).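 Also: ME-180 cervical cancer cells given 40 pM IL-6 alongside compound; SIE-controlled beta-lactamase reporter measured as 460/530 nm FRET emission ratio; % is scaled to controls: 0 for no effect and ±100 for the full control effect.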 Particulars: ME-180 (cervical carcinoma) SIE beta-lactamase reporter, IL-6 stimulated, 5 h. The essentials: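 Overnight-plated ME-180 cells bearing a STAT Inducible Element beta-lactamase reporter; 5 h co-exposure to compound and 40 pM IL-6; values normalized to 300 pM IL-6 and 125 nM JAK inhibitor controls.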
For experiment [5], the target named is Glucocorticoid receptor (Homo sapiens) (UniProt P04150). The experiment in a line: GR-GFP Redistribution (AID 450;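 active = compounds whose dose series gives a full or clear partial fitted curve of increased nuclear translocation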; also: potency is read from the fitted curve at half-maximal effect). Conditions: U2OS GR-GFP nuclear translocation, laser cytometry, 2 h.
Glucocorticoid receptor (Homo sapiens), sequence (P04150 whole entry, looked up, the tested form may be a part): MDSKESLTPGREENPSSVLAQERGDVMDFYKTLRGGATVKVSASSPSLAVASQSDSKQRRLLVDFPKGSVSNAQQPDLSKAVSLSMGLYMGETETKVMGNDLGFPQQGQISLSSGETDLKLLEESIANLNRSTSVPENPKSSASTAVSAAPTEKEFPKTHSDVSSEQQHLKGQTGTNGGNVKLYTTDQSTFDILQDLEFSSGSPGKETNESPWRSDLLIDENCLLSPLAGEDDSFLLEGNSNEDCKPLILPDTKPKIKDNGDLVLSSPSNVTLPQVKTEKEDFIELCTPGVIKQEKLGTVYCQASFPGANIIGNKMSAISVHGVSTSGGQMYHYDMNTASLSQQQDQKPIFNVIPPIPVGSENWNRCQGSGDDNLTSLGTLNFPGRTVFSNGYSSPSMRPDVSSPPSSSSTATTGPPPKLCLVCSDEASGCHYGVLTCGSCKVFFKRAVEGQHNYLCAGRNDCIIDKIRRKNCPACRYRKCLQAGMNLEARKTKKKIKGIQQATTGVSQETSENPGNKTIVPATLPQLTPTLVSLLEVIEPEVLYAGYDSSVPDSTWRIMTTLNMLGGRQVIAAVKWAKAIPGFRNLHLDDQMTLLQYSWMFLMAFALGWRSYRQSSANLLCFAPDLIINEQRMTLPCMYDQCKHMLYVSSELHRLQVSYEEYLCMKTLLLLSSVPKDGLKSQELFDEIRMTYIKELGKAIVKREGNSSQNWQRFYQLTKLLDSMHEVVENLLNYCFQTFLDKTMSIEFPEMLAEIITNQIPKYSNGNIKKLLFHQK
The target in experiment [6] is Mitogen-activated protein kinase 10 (Mus musculus) (UniProt Q61831). The experiment in a line: JNK3 AlphaScreen Assay (AID 530).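 Also: kinase came from lysate of stimulated human HepG2 cells; signal reports phosphorylation of biotinylated GST-cJun 1-79 at Ser73 with 10 µM ATP; % is scaled to controls: 0 for no effect and ±100 for the full control effect.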 Conditions: JNK3 lysate, c-Jun phosphorylation; series mostly up to 25.6 µM. Put shortly: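 qHTS titrations with 15 min compound pre-incubation before adding ATP (10 uM final). Read-out: AlphaScreen of Ser73-phosphorylated biotin-GST-cJun using HepG2 lysate JNK3 activated by IL-1β and TNFα.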
On the technique in general: Bead proximity is the source of the signal in Alpha formats.

Experiment [7] concerns the target Glucocorticoid receptor (Homo sapiens) (UniProt P04150). The experiment in a line: GR-EFC Redistribution (AID 451; calls by dose curve; also: potency is read from the fitted curve at half-maximal effect). Particulars: CHO-K1 GR-EFC translocation, beta-gal luminescence, 2 h. The essentials: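 Translocation of GR-ED fusion to nuclear EA restores b-gal, read by luminescence after 1 h room-temperature detection. Engineered CHO-K1 biosensor cells, 1,000/well, exposed 2 h at 37 C to titrations up to 46 uM final.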

On to `Oc1cc(O)c2c(c1)O[C@H](c1ccc(O)c(O)c1)[C@H](O)C2`, for which the activity change, negative = inhibition in experiment [1] (at 17.2 µM (top of the series)) is 10.1% and 0.263%; in experiment [1] (at 38 µM (top of the series)), -5.09%; in experiment [3] (at 17.2 µM (top of the series)), -6.82% and 0.191%; in experiment [3] (at 38 µM (top of the series)) it was -2.11%. Also, in experiment [2], the Potency entry is “inactive”. The activity, negative = inhibition was -2.66% and 0.865% in experiment [4] (at 17.2 µM (top of the series)); -26.7% in experiment [4] (at 38 µM (top of the series)). Moreover, the Potency in experiment [5] was > 46 µM and > 20.6 µM. Besides, the compound was called inactive in experiment [6].
Turning to `C[C@H](O)C(=O)Nc1c(I)c(C(=O)NC(CO)CO)c(I)c(C(=O)NC(CO)CO)c1I`, the activity change, negative = inhibition in experiment [1] (at 17.2 µM (top of the series)) is 11.2%; in experiment [3] (at 17.2 µM (top of the series)), 3.52%. In experiment [2], the Potency entry is “inactive”. The activity, negative = inhibition in experiment [4] (at 17.2 µM (top of the series)) was -2.21%. The Potency in experiment [5] was > 20.6 µM. Further, the call in experiment [6] was inactive.
As to `CN(C(=O)CN(CCO)CC(=O)N(C)C(C)(C)Cc1ccccc1)C(C)(C)Cc1ccccc1`, the values for the activity change, negative = inhibition in experiment [1] (at 17.2 µM (top of the series)) and in experiment [3] (at 17.2 µM (top of the series)) were -21.6% and -2.45%, respectively. Besides, the Potency entry in experiment [2] is “inactive”. Also, the activity, negative = inhibition in experiment [4] (at 17.2 µM (top of the series)) is 5.14%. Also, the Potency in experiment [5] is > 20.6 µM. The call in experiment [6] was inactive.
For `CCCn1c(=O)[nH]c(=O)c2[nH]cnc21`, the activity change, negative = inhibition in experiment [1] (at 17.2 µM (top of the series)) was 4.48%; in experiment [1] (at 38 µM (top of the series)), 4.71%; in experiment [3] (at 17.2 µM (top of the series)), -21.8%; in experiment [3] (at 38 µM (top of the series)), 4.56%. In experiment [2], the Potency result was “inactive”. Also, the activity, negative = inhibition in experiment [4] (at 17.2 µM (top of the series)) is 4.71%; in experiment [4] (at 38 µM (top of the series)) it was -5.28%. Further, in experiment [6], the compound was classed as inactive.
With `COc1cc(-c2ccc(=O)[nH]n2)ccc1OC(F)F`, the activity change, negative = inhibition in experiment [1] (at 17.2 µM (top of the series)) was -8.42%; in experiment [1] (at 38 µM (top of the series)), 17.6%; in experiment [3] (at 17.2 µM (top of the series)), -13.5%; in experiment [3] (at 38 µM (top of the series)), -7.13%. In addition, the Potency is 10 µM (active) and 5.01 µM (active) and 2.51 µM (active) in experiment [2]; > 46 µM and > 20.6 µM in experiment [5]; > 46 µM and > 20.6 µM in experiment [7]. Moreover, the results for the activity, negative = inhibition in experiment [4] (at 17.2 µM (top of the series)) and in experiment [4] (at 38 µM (top of the series)) were 0.425% and -14.4%, respectively. Further, the compound was called inactive in experiment [6].
`NCCc1ccn[nH]1`: the activity change, negative = inhibition was 2.73% in experiment [1] (at 17.2 µM (top of the series)) and -6.22% in experiment [3] (at 17.2 µM (top of the series)). The Potency entry in experiment [2] is “inactive”. Further, the activity, negative = inhibition in experiment [4] (at 17.2 µM (top of the series)) is 4.55%. Besides, the Potency in experiment [5] is > 20.6 µM. In addition, the outcome in experiment [6] was inactive.
As for `O=C(O)c1cc2cc(Cc3cccnc3)ccc2o1`, the activity change, negative = inhibition in experiment [1] (at 38 µM (top of the series)) is -4.5%; in experiment [3] (at 38 µM (top of the series)) it was -0.641%. Moreover, in experiment [2], the Potency result is “inactive”. Moreover, in experiment [4] (at 38 µM (top of the series)), the activity, negative = inhibition was 6.34%. The Potency in experiment [5] is > 46 µM. In experiment [6], the outcome was inactive.
For `C1CCc2nnnn2CC1`, the activity change, negative = inhibition in experiment [1] (at 17.2 µM (top of the series)) is 8.91%; in experiment [1] (at 38 µM (top of the series)), 6.67%; in experiment [3] (at 17.2 µM (top of the series)) it was -9.11%; in experiment [3] (at 38 µM (top of the series)), -6.06%. In experiment [2], the Potency result is “inactive”. Further, the activity, negative = inhibition is 5.56% in experiment [4] (at 17.2 µM (top of the series)) and -9.49% in experiment [4] (at 38 µM (top of the series)). In experiment [6], the call was inactive.
